Screening data deposited in PubChem BioAssay by several laboratories.
RmlC RmlD mix – inhibitors of RmlC and RmlD coupled enzymes | 0.39% of 110,000 active | inhibition, % at 5.5 µM | RmlC/RmlD coupled enzyme inhibition, 384-well mixture HTS; in the data active means inhibition above about 30%, passing the limit was not always enough
RT RNaseH block – inhibitors of HIV-1 reverse transcriptase RNase H. P04585. RT-RNase H RNA/DNA duplex cleavage, fluorescence. inhibition, % at 10 µM. 1.9% of 65,000 active; in the data active means inhibition above about 50%
RmlCD fluor art – counter-screen for RmlC/RmlD inhibitors: fluorescence artifact. shares compounds with RmlC RmlD mix. RmlC/RmlD assay fluorescence artifact counter-screen. 96% of 360 active. calls only; call rule not given here;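 further: compound alone with no enzyme and no substrates present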
* hit, by the source's call; / = no result shown; + = active, no number. The full list was thinned out, with hits kept by preference.

SMILES	RmlC RmlD mix	RT RNaseH block	RmlCD fluor art
CN1C(=O)/C(=C/c2cc(N=Nc3ccccc3)ccc2O)SC1=S	-99.8	/	/
CCOC(=O)C1CCCN(c2c(Nc3cccc(C)c3)c(=O)c2=O)C1 (stereo not drawn)	-9.3	5.6	/
O=C(c1ccco1)N1CCN(C(=O)c2cc(-c3ccccc3)nc3ccccc23)CC1	11.5	/	/
O=S(=O)(c1cc(Cl)ccc1Cl)N1CC2CCCN2c2ccc(C(F)(F)F)cc21 (stereo not drawn)	-8.4	/	/
CC1(C)CC(=O)C=C(NCc2ccc(Cl)c(Cl)c2)C1	12.9	/	/
CCOC(=O)C1C(=O)OC(C)(C)C1C(C)C(=O)c1ccccc1 (stereo not drawn)	-13.1	/	/
CN(C)CCCNS(=O)(=O)c1ccc(N2CCC(c3ccc(Cl)cc3)=N2)cc1	93.2*	/	+
Nc1ccc(-c2nc3ccc(N)cc3o2)cc1	103.9*	-12.2	+
COc1ccc(-c2nnnn2CCc2ccccc2)cc1	-10.2	-19.0	/
CC(C)(C)OC(=O)CNC(=O)c1nc[nH]c1C(=O)NCC(=O)OC(C)(C)C	11.7	/	/
CCOc1ccc(C(=O)NCc2ccccn2)cc1	-30.6	1.1	/
C=C1[C@@H](OC(C)=O)CC[C@]2(C)[C@@H]1C[C@@H]1C[C@H](OC(C)=O)C(C)=C([C@@H](OC(C)=O)[C@@H]2OC(C)=O)C1(C)C	14.3	/	/
Cc1cc(C(F)(F)F)c(C#N)c(=O)[nH]1	32.3*	/	+
CCC1(C)Cc2ccccc2-c2nc(NCCO)n(-c3ccccc3)c(=O)c21 (stereo not drawn)	-0.6	1.7	/
O=C(Nc1ccc(/C=C/c2nc3ccccc3o2)cc1)c1ccc(F)cc1	-30.7	/	/
C/C(Cn1nc([N+](=O)[O-])cc1C)=N\NC(=O)c1cccc(Br)c1	8.1	/	/
O=C(NCc1ccco1)c1cccc2ccccc12	3.6	-3.7	/
CN1CCN(Cc2c(O)c(Cl)cc3c(-c4ccccc4)cc(=O)oc23)CC1	-9.5	7.2	/
CC(C)OC(=O)CC(=O)CSc1nc2c(cc1C#N)CCCCC2	+	/	+
CCOC(=O)[C@@H]1[C@H]2COc3ccc(Br)cc3[C@@H]2N2C(=O)N(c3cccc(F)c3)C(=O)[C@]12C	-8.4	/	/
N#Cc1ccccc1NC(=O)Nc1ccc(Cl)cc1	40.2*	/	+
O=c1[nH]c2ccccc2n1CCCSc1cnc2ccccc2n1	17.8	-33.3	/
CCOC(=O)CC(=O)CSc1nc2ccc(C)cc2cc1C#N	+	-3.0	+
O=S(=O)(c1ccc(N2CCC(c3ccc(Cl)cc3)=N2)cc1)N(CCO)CCO	39.5*	/	+
Cc1cc(C)c(C#N)c(SCC(=O)CC(=O)OC(C)C)n1	55.5*	-0.6	+
SMILES	RmlC RmlD mix	RT RNaseH block	RmlCD fluor art
CCOC(=O)N1CCC(NC(=O)c2ccc3c(c2)N(Cc2ccc(C)cc2)CCS3)CC1	-46.1	/	/
COc1ccc(C(=O)c2ccc(OC)c3cccc(O)c23)cc1OC	-11.0	/	/
O=C(O)c1cc2c(ccc3ccccc32)oc1=O	82.1*	/	+
CCOC(=O)c1nn(-c2ccc(F)cc2)c2nc(CC(C)C)c(C#N)c(=O)n12	50.9*	/	+
Cn1c(CNC(=O)Nc2ccccc2)nnc1SCc1ccccc1	1.3	0.1	/
CC1(C)Cc2ccccc2-c2nc(NCCO)n(-c3ccccc3)c(=O)c21	51.0*	-2.9	+
COC(=O)c1c(C#N)c(N)nc2c1CCC2	67.3*	-5.6	+
CCO/C=C1/C(=O)N(CC)c2ccccc21	/	-13.8	/
Cc1cc(NCCCn2ccnc2)n2c(nc3ccccc32)c1C#N	85.4*	-11.9	+
COc1ccc2[nH]c3nc(SCC(=O)Nc4ccc5c(c4)OCO5)nnc3c2c1	5.8	/	/
COC(=O)C(NS(C)(=O)=O)(c1c(C)[nH]c2ccccc12)C(F)(F)F (stereo not drawn)	/	-6.0	/
Nc1c(S(=O)(=O)c2cccs2)c2nc3ccccc3nc2n1CC1CCCO1 (stereo not drawn)	52.8*	-6.2	+
Cc1cc(-n2c(=O)c(C#N)cc3c(=O)n4cccc(C)c4nc32)no1	46.7*	0.6	+
C=CCN1C=CC(=O)CC1	-3.3	/	/
Clc1ccc(CSc2nnnn2-c2ccc3c(c2)OCO3)c(Cl)c1	-6.9	/	/
O=C(NCCc1ccccc1)[C@@H]1CC=C[C@@H]2CCN(C3CCCCC3)C(=O)[C@@H]21	-9.5	/	/
Nc1ccc2nc(-c3ccc(Cl)cc3)[nH]c2c1	8.8	3.1	/
O=C1CCC(=O)N1c1nc2nc(-c3ccccc3)cc(-c3ccccc3)n2n1	103.4*	3.4	+
COC(=O)CSc1nnc(CNS(=O)(=O)c2ccc(Cl)cc2)n1C	7.2	/	/
CCOC(=O)CC(=O)CSc1nc2c(c(C)c1C#N)CCC2	/	-22.2	/
COCCN(CCOC)C(=O)c1cc2c(=O)n3ccccc3nc2s1	115.1*	7.3	+
COc1ccc2cc3cc(C(=O)NCCCN4CCOCC4)oc3nc2c1	43.2*	-13.3	+
Cc1cc(=O)oc2cc(OC(=O)c3ccccc3)ccc12	46.0*	/	+
COc1ccc(NC(=O)CSc2nnc(CCC(=O)Nc3ccc(C)c(Cl)c3)n2C)cc1	-4.9	/	/
Cc1c(O)c(CN2CCCC2)cc2c1oc(=O)c1ccccc12	9.0	-2.2	/
SMILES	RmlC RmlD mix	RT RNaseH block	RmlCD fluor art
O=C(CCSc1ccc(Cl)c(Cl)c1)NC12CC3CC(CC(C3)C1)C2	-11.8	/	/
COc1cc2c(cc1OC)-c1cc(OCCN3CCOCC3)nc(=O)n1CC2	61.1*	0.2	+
Cc1cc(NCCN2CCCCC2)n2c(nc3ccccc32)c1C#N	/	-1.5	/
Cc1ccc2nc(-c3cc(N)cc(N)c3)oc2c1	7.3	/	/
COc1cc(-c2nc3ccccn3c2/N=C/c2cc(OC)c(OC)c(OC)c2)ccc1O	43.6*	/	+
C=C(C)C1CC=C(C)/C(=N/NC(=O)CNc2ccc(OCC)cc2)C1 (stereo not drawn)	-6.1	/	/
COc1ccccc1NC(=O)c1ccc(-n2cccn2)nc1	-3.7	/	/
CSc1cccc(NC(=O)CSc2nc3ccccc3o2)c1	-11.3	9.1	/
COc1ccc(Br)cc1C1CC(=O)N2CN(Cc3ccccc3)CSC2=C1C#N (stereo not drawn)	-3.3	30.6	/
CCOc1ccc(NC(=O)c2oc3ccccc3c2NC(=O)C(C)C)cc1	/	-10.4	/
COc1cc2oc(=O)ccc2c(OC)c1CC(O)C(C)(C)O (stereo not drawn)	11.8	/	/
CC(NC(=S)NCCc1ccccc1)C(c1cccs1)N1CCN(Cc2ccccc2)CC1 (stereo not drawn)	-11.4	/	/
Cn1nc(C(=O)NCc2ccccn2)c2ccccc2c1=O	-8.2	-11.1	/
Cc1nc2cc(C(=O)O)ccc2s1	5.5	3.7	/
CCCc1cc(=O)oc2c(CN3CCN(C)CC3)c(O)c(Cl)cc12	71.3*	-8.3	+
CC(C)(C)OC(=O)NCCCC1=CC2=CC(=O)C(C)(OC(=O)C3CCCC3)C(=O)C2=CO1 (stereo not drawn)	-1.2	/	/
CN(C)CCNc1oc(-c2ccccc2F)nc1C#N	46.5*	-9.3	+
CC(C)c1cc(NCCCN2CCOCC2)n2c(nc3ccccc32)c1C#N	44.6*	1.7	+
CCN1CCN(CCCNC(=O)c2cc3cc4ccc(OC)cc4nc3o2)CC1	/	-34.1	/
COC(=O)c1cc(C)nc(N)c1C#N	27.7	/	/
O=c1cc(O)nc(SCc2ccccc2)n1-c1ccc(F)cc1	-13.4	/	/
